Hits are enriched below; roughly 1.6% of the tested compounds scored in any of these assays.
Autofluor Jurkat: compound fluoresces in Jurkat cells, VLA-4 screen interference | 24,000 tested, 0.61% active | compound autofluorescence, flow cytometry; hits give high values; 1 = vehicle-only cell background | fluorescence ratio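 (tested at 10 µM compound in the well)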;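 active means fluorescence ratio above 2.44, which is 1 plus 3 SD of all ratios; inconclusive means signal too bright to measure linearly, ratio around 10 or more; inactive means fluorescence ratio below 2.44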;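 further: green fluorescence of cells measured with 488 nm excitation and 530 nm emission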
LNCaP diff act: promotes differentiation of LNCaP prostate cells; flow cytometry side scatter, 4 d; side scatter shift, % at 10 µM; 24,000 tested, 0.56% active;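 active means side scatter shift above 30%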;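 further: androgen-responsive LNCaP prostate cancer cells in charcoal-stripped serum medium; higher shift means more granular cells and more differentiation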
VLA-4 agonist: allosterically activates the human VLA-4 integrin. P13612. Jurkat cells, LDV-FITC binding, flow cytometry. activation, % at 10 µM (by protocol). 24,000 tested, under 10 active;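 active means fluorescent ligand binding to cells raised by more than 40% of the manganese-induced maximum; inconclusive means compound's own fluorescence above 85% of the ligand control signal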
Target sequence (P13612 whole entry, looked up): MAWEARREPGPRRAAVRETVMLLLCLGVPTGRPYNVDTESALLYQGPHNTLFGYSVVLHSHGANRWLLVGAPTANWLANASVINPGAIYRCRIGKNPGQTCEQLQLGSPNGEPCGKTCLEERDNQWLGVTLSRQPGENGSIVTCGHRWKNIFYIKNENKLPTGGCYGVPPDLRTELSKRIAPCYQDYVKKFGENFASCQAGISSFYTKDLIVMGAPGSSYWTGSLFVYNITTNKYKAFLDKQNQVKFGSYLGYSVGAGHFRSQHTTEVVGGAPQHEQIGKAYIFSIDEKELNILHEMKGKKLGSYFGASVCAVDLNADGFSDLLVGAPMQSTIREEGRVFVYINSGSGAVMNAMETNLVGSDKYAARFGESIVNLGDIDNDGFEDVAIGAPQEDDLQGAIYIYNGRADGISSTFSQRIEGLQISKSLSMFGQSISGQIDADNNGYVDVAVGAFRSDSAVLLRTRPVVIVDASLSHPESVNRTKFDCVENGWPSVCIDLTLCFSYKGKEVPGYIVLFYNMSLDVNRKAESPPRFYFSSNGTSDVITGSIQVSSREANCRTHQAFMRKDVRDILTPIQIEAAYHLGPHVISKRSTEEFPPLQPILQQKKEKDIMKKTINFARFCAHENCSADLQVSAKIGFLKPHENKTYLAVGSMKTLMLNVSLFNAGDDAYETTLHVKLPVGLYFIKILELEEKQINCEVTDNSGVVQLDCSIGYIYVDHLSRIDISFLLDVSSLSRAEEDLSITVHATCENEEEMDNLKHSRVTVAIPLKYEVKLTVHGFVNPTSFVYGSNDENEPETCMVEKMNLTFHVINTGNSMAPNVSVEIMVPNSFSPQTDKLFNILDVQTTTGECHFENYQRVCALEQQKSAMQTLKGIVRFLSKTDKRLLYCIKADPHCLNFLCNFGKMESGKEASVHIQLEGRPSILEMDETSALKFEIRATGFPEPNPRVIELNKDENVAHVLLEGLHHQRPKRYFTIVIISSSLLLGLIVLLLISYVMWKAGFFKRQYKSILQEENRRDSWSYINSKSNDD
Proteasome disasm: blocks ATP-dependent breakdown of the yeast 26S proteasome. anti-FLAG beads, GFP-proteasome disassembly, flow cytometry. inhibition of disassembly, % (concentration not given with the values). 24,000 tested, 0.2% active. AID 751;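 active means inhibition of disassembly above about 33%, limit read from the data; inconclusive means likely self-fluorescent, control bead median signal at least 40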;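 further: higher percent means more bead fluorescence retained so stronger block of disassembly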
VLA-4 antagonist: inhibitors of LDV-FITC ligand binding to Mn2+-activated human VLA-4 integrin. inhibition, % at 10 µM (by protocol). P13612. 24,000 tested, 0.2% active. Jurkat cells, LDV-FITC binding with Mn2+, flow cytometry; 100% = Mn2+-driven binding gain fully reversed. AID 529;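 active means inhibition above 50%; inconclusive means compound itself fluorescent, judged against control cell fluorescence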
Of the large screens only hits and unclear results are named; the others gave an inactive call.

COc1ccc(Cl)cc1N1CCN(CCNC(=O)Nc2ccccc2C)CC1	LNCaP diff act 45
Cc1cccn2c(=O)c3cc(C(=O)NC(C)c4ccccc4)c(=N)n(CCCn4ccnc4)c3nc12 (stereo unspecified)	LNCaP diff act 37.0
COCCCn1c(=N)c(C(N)=S)cc2c(=O)n3cccc(C)c3nc21	VLA-4 agonist inconclusive, VLA-4 antagonist inconclusive
CCOc1ccc(C2C(C(=O)OC)=C(C)N=C3SCCC(=O)N32)cc1OCC (stereo unspecified)	none
CCSc1nnc(NC(=O)C2CCCN(S(=O)(=O)c3cnc[nH]3)C2)s1 (stereo unspecified)	none
CCN(c1ccccc1)S(=O)(=O)c1ccc(F)cc1C	none
Cc1ccc2nc(NC3=NCN(Cc4ccco4)CN3)nc(C)c2c1	Autofluor Jurkat 3.5, VLA-4 agonist inconclusive, VLA-4 antagonist inconclusive
COc1cccc(OCC(=O)Nc2c(C(=O)Nc3ccc(OC)cc3OC)oc3ccccc23)c1	LNCaP diff act 36.0
CCn1nnnc1NCc1cccn1C	none
Fc1ccccc1Cn1nnc2c(-n3ccnc3)ncnc21	none
COc1nc(-c2ccc(Cl)cc2)ccc1-c1noc(-c2ccncc2)n1	none
COc1cccc(-n2nnc3c(=O)n(CC(=O)N4CCC(Cc5ccccc5)CC4)cnc32)c1	VLA-4 antagonist 74
Cc1ccc(S(=O)(=O)NC(C)C(c2cccs2)N2CCN(C)CC2)cc1 (stereo unspecified)	none
Cc1cccn2c(=O)c3cc(C(=O)NC4CCCC4)c(=N)n(C4CCCC4)c3nc12	none
Cc1nc2c(cnn2-c2ccc(Cl)cc2)c(=O)n1-c1ccc2c(c1)OCCO2	VLA-4 agonist inconclusive, VLA-4 antagonist inconclusive
CCOC(=O)CSc1nc2ccccc2n2cnnc12	Autofluor Jurkat 7.3, VLA-4 agonist inconclusive, VLA-4 antagonist inconclusive
N=c1c(C(=O)NC2CCCC2)cc2c(=O)n3ccccc3nc2n1C1CCCC1	LNCaP diff act 68, VLA-4 agonist inconclusive, VLA-4 antagonist inconclusive
CCCC(=O)Nc1ccc2oc(-c3cccnc3)nc2c1	none
N#Cc1c(-c2ccco2)cc(C2CC2)nc1SCC(=O)c1ccccc1	Autofluor Jurkat 2.5, VLA-4 agonist inconclusive, VLA-4 antagonist inconclusive
Cc1ccc(-c2nc(NC(=O)CSc3nnnn3-c3ccccc3)ns2)cc1	VLA-4 antagonist 51.0
CCCOC(=O)NC(CC)COC(=O)Nc1cccc(C)c1C (stereo unspecified)	none
Cc1ccc(-n2nc(C(=O)NCc3ccco3)c3c4ccccc4n(C)c3c2=O)cc1	none
CCN1CCN(C(c2cccs2)C(C)NS(=O)(=O)c2ccc(Br)cc2)CC1 (stereo unspecified)	LNCaP diff act 32.0
CCc1ccc2nc(NC3=NCN(CCOC)CN3)nc(C)c2c1	VLA-4 agonist inconclusive, VLA-4 antagonist inconclusive
Cc1ccc(-c2nc(C(=O)NC3CCCCCC3)no2)cc1	none
CC(O)C(=O)NCCOCCOCCNC(=O)C(C)O (stereo unspecified)	none
CSc1ccc(C2C(C#N)=C(N)N(c3ccccc3)C3=C2C(=O)CCC3)cc1 (stereo unspecified)	none
O=C(COc1ccc(S(=O)(=O)N2CCCC2)cc1Cl)NC1CC1	LNCaP diff act 36.0
COc1ccc(-c2c(=O)n(OCc3ccccn3)c3ccccc3[n+]2[O-])cc1OC	Autofluor Jurkat 2.5, VLA-4 agonist inconclusive, VLA-4 antagonist inconclusive
CCOCC(=O)Nc1c(C(=O)Nc2ccc(OC)cc2OC)oc2ccccc12	none
N#Cc1c(N)n(CCNC(=O)c2cccs2)c2nc3ccccc3nc12	Autofluor Jurkat 5.3, VLA-4 agonist inconclusive, VLA-4 antagonist inconclusive
COc1ccc2cc3cc(C(=O)Nc4ccccc4N4CCN(C)CC4)oc3nc2c1	LNCaP diff act 62.0, VLA-4 agonist inconclusive, VLA-4 antagonist inconclusive
O=C(c1noc2c1CCc1ccccc1-2)N1CCc2ccccc2C1	none
CCOc1ccc(/C=c2\sc3nc(-c4ccco4)nn3c2=O)cc1OCC	Proteasome disasm 41.7
COc1ccc(Cl)c(N2CCN(CCCNC(=O)Nc3ccc(C)cc3)CC2)c1	LNCaP diff act 40
CCOc1cc(C2C(C(=O)OC)=C(C)N=C3SCCC(=O)N32)ccc1OC(C)=O (stereo unspecified)	Autofluor Jurkat 2.7, VLA-4 agonist inconclusive, VLA-4 antagonist inconclusive
Cc1cccc(-c2nc(CSCC(=O)N3CCN(Cc4ccc5c(c4)OCO5)CC3)c(C)o2)c1	none
Cc1cc(C)n2nnnc2c1C#N	LNCaP diff act 37.0
COc1ccc(S(=O)(=O)Nc2cc(C(=O)NCCC(C)C)ccc2N2CCOCC2)cc1	none
Cc1cccc(-c2noc(CN(C(=O)c3c(-c4ccccc4Cl)noc3C)C(C)C)n2)c1	VLA-4 antagonist 59
O=C(NCC1CCCO1)c1nnc(Cc2ccc(F)cc2)o1 (stereo unspecified)	VLA-4 agonist inconclusive, VLA-4 antagonist inconclusive
O=C(C1CCC1)N1CCc2cc(S(=O)(=O)NC3CCCC3)ccc21	none
Cn1c(Cc2ccccc2)nnc1SCC(=O)c1ccc(Br)s1	none
Cc1ccccc1-c1nc(CN2CCC(C(=O)NCCCN3CCCC3)CC2)c(C)o1	LNCaP diff act 65
CCN(CC)CCNC(=O)c1nn(-c2ccc(C)cc2)c(=O)c2c1c1ccccc1n2C	LNCaP diff act 36
CN1CCN(c2ccccc2NS(=O)(=O)c2ccc3c(c2)CCN3C(=O)C2CCC2)CC1	LNCaP diff act 46
CCOC(=O)N1CCC(Nc2nc3ccccc3n3cnnc23)CC1	none
O=C(Cn1c(=O)oc2ccccc21)N1CCN(c2ccccc2)CC1	Autofluor Jurkat 2.5, VLA-4 agonist inconclusive, VLA-4 antagonist inconclusive
O=C(CNCCC1=CCCCC1)Nc1ccccc1N1CCCCC1	none
CCOC(=O)c1c(-c2ccc(C)o2)csc1NC(=O)CN1CCN(CC)CC1	LNCaP diff act 34
Cc1ccc2nc3c(cc(C(=O)NCc4ccccc4)c(=N)n3CCCn3ccnc3)c(=O)n2c1	LNCaP diff act 31.0
COc1ccc(-c2nnc(Nc3nc4c(OC)cccc4s3)o2)cc1	VLA-4 antagonist 66
O=C(CCn1c(=O)oc2ccccc21)N1CCN(c2ccccc2F)CC1	none
CCN(CC)c1ccc(C=N/C(C#N)=C(\N)C#N)cc1	Autofluor Jurkat 5.9, VLA-4 agonist inconclusive, Proteasome disasm inconclusive, VLA-4 antagonist inconclusive
O=C(c1ccccc1)c1ccc(N2CCNCC2)cc1	LNCaP diff act 41
COc1cccc(-n2nnc3c(=O)n(CC(=O)N4CCC(C)CC4)cnc32)c1	none
COc1ccc(-c2ccc(-c3noc(-c4ccccc4)n3)c(OC)n2)cc1	LNCaP diff act 34.0
CN(C)c1ccc(CNn2cnnc2)cc1	none
